# Inconclusive results are not listed. Values without a mark were called inactive. Active and inactive are the calls of the source. Unless noted, the call rests on the fitted dose curve; in most records, active means well fitted curve in either direction with a large enough effect (not every such curve was filed as active); inconclusive means small, poorly fitted or top-dose-only effect, or another doubt; inactive means flat fitted curve, though single readings scatter.
# Experiment: Cell Viability - MRC5 (AID 434; calls by dose curve;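 further: potency means the concentration at half of the fitted maximal effect; cells exposed to compound for 40 hours at 37 °C; potency reflects cytotoxicity seen as loss of intracellular ATP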)
# Settings: MRC5 lung fibroblast viability, qHTS
# Procedure, shortened: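 ATP luminescence read-out (CellTiter-Glo, 20 min RT) after 40 hr, 37 °C compound exposure of 1500 MRC5 cells/well. Data normalized to DMSO (basal) and 100 uM tamoxifen (100% inhibition); AC50 from standard Hill equation.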
row,Compound,Potency
1,O=C(O)Cc1cccc2ccccc12,> 92 µM
2,CCn1cc(C(=O)O)c(=O)c2ccc(C)nc21,> 92 µM
3,CC(=O)O[C@]1(C(C)=O)CC[C@H]2[C@@H]3C=C(Cl)C4=CC(=O)[C@@H]5C[C@@H]5[C@]4(C)[C@H]3CC[C@@]21C,> 92 µM
4,O=c1[nH]cnc2c1ncn2[C@H]1CC[C@@H](CO)O1,> 92 µM
5,O=c1c(O)c(-c2ccc(O)cc2)oc2cc(O)cc(O)c12,> 92 µM
6,CC1=C(/C=C/C(C)=C/C=C/C(C)=C/C(=O)Nc2ccc(O)cc2)C(C)(C)CCC1,24.7 µM (active)
7,CN(C)CCC(c1ccccc1)c1ccccn1 (stereo unspecified),> 92 µM

# Experiment: NFAT Signaling Pathway (AID 444);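 further: carbachol stimulus at about its EC50 of 1 µM final; on the % scale 0 is the no-effect control and ±100 the full control effect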
# Settings: Jurkat NFAT-bla M1, carbachol, beta-lactamase ratio, 5 h; series mostly up to 17.2 µM; activity change, negative = inhibition: at the top concentration
# Procedure, shortened: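 Jurkat cells with NFAT-driven β-lactamase reporter and co-expressed M1 receptor, stimulated with carbachol (final 1 uM, ~EC50), compound titration, 5 h at 37 °C. CCF4 loaded 1 h at RT; 460/530 nm ratio gave %activity and AC50.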
row,Compound,"activity change, negative = inhibition"
1,CC(=O)N[C@@H](CS)C(=O)O,6.86%
2,O=C(O)c1cc(-c2ccccc2)nc2ccccc12,-0.33%
3,CC(C)(C)c1ccc(C(O)CCCN2CCC(C(O)(c3ccccc3)c3ccccc3)CC2)cc1 (stereo unspecified),-2.2%
4,Nc1ncnc2c1ncn2[C@@H]1O[C@@H](CO)[C@H](O)[C@H]1O,-2.09%
5,CC(C(=O)O)c1ccc(-c2ccccc2)c(F)c1 (stereo unspecified),7.83%
6,COc1cccc(-c2cc(=O)c3ccccc3o2)c1N,4.41% [at 38 µM]
7,O=C1C[C@@H](c2ccc(O)cc2)Oc2cc(O)cc(O)c21,12.9%
8,COc1ccc2c3c1OC1C[C@@H](O)C=C[C@@]31CCN(C)C2 (stereo partly specified),1.6%
9,CC(C)NCC(O)COc1cccc2[nH]ccc12 (stereo unspecified),18.9%

# Experiment: Stat Signaling Pathway (AID 446);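 further: ME-180 cervical cancer cells given 40 pM IL-6 alongside compound; SIE-controlled beta-lactamase reporter measured as 460/530 nm FRET emission ratio; on the % scale 0 is the no-effect control and ±100 the full control effect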
# Settings: ME-180 (cervical carcinoma) SIE beta-lactamase reporter, IL-6 stimulated, 5 h; at 17.2 µM (top of the series)
# Procedure, shortened: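 Overnight-plated ME-180 cells bearing a STAT Inducible Element beta-lactamase reporter; 5 h co-exposure to compound and 40 pM IL-6; values normalized to 300 pM IL-6 and 125 nM JAK inhibitor controls.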
row,Compound,"activity, negative = inhibition"
1,CC(=O)N[C@@H](CS)C(=O)O,3.22%
2,O=C(O)c1cc(-c2ccccc2)nc2ccccc12,-0.648%
3,CC[C@]1(O)C[C@@H]2CN(CCc3c([nH]c4ccccc34)[C@@](C(=O)OC)(c3cc4c(cc3OC)N(C)[C@H]3[C@@](O)(C(=O)OC)[C@H](OC(C)=O)[C@]5(CC)C=CCN6CC[C@]43[C@@H]65)C2)C1,-9.58%
4,O=c1cc(-c2ccc(O)cc2)oc2cc(O)cc(O)c12,-101% (active)
5,CC(C)(C)c1ccc(C(O)CCCN2CCC(C(O)(c3ccccc3)c3ccccc3)CC2)cc1 (stereo unspecified),-1.77%
6,Nc1ncnc2c1ncn2[C@@H]1O[C@@H](CO)[C@H](O)[C@H]1O,-10%
7,CC(C(=O)O)c1ccc(-c2ccccc2)c(F)c1 (stereo unspecified),-6.1%
8,O=C1C[C@@H](c2ccc(O)cc2)Oc2cc(O)cc(O)c21,0.762%
9,COc1ccc2c3c1OC1C[C@@H](O)C=C[C@@]31CCN(C)C2 (stereo partly specified),12.6%
10,CC(C)NCC(O)COc1cccc2[nH]ccc12 (stereo unspecified),24.1%
